These results are taken from PubChem BioAssay (NCI).

Some test systems named below: NCI-H23 lung; NCI-H226 lung; NCI-H322M lung; HOP-62 NSCLC; NCI-H460 lung; NCI-H522 lung; 786-0 renal; COLO 205 colon; A549/ATCC NSCLC.
Holding throughout (assay): NCI-60 one-dose screen, 48 h (100 = growth as untreated, 0 = no growth, -100 = all killed)
Common to all, as to settings: 10 µM unless noted

Compounds without any hit were thinned out: in the full panel of roughly 83,000, 20% have a hit.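 Cell lines were cultured in 96-well plates, exposed to a single compound concentration, and assessed for percent growth 48 hours later.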 Unmarked numbers belong to inactive results. The source made the active and inactive calls. Rule for the calls: active = growth percent below 10; inactive = the rest.

Consider `CCCCS(=O)(=O)Oc1ccc(-c2nc(C)c(C(=O)OCC)s2)cc1C=O`, for which the growth in the assay with NCI-H23 lung is 84%; in the assay with NCI-H226 lung, 87.1%; in the assay on NCI-H322M lung, 86.7%; with HOP-62 NSCLC it was 68.4%; in the assay on NCI-H460 lung, 58.7%; in the assay on NCI-H522 lung it was 58.3%. Further, the growth was 74.4% with 786-0 renal and 106% in the assay on COLO 205 colon.
Regarding `C=C(C)C1CCC(=C)C2CCC3(C)OC12/C=C(/COC(C)=O)CCC3O` (stereo not drawn), the growth with NCI-H23 lung was 111%; in the assay with NCI-H226 lung it was 102%; with NCI-H322M lung it was 97.9%; in the assay on HOP-62 NSCLC it was 103%; in the assay with NCI-H460 lung it was 104%; with NCI-H522 lung, 93.3%. For the same compound, the figures for the growth in the assay on A549/ATCC NSCLC and with 786-0 renal were 74.2% and 106%, respectively.
Turning to `CCNCCNc1cc(-c2ccc(F)cc2)c(C#N)c2nc3ccccc3n12`, the growth in the assay with NCI-H23 lung was 77.8%; with NCI-H226 lung it was 93.1%; with NCI-H322M lung it was 66.3%; with HOP-62 NSCLC it was 75.6%; in the assay with NCI-H460 lung, 3.07% (active); in the assay with NCI-H522 lung, 64.3%. The growth in the assay on A549/ATCC NSCLC is 46%; in the assay on 786-0 renal it was 57.9%.
As to `COc1ccc(-n2sc(=O)n(Cc3ccc(COC(=O)C(C)c4ccc(CC(C)C)cc4)cc3)c2=O)cc1` (stereo not drawn), the growth is 78.1% in the assay on NCI-H23 lung; 68.2% with NCI-H226 lung; 94.9% in the assay on NCI-H322M lung; 66.8% in the assay on HOP-62 NSCLC; 76.4% with NCI-H460 lung; 80.8% in the assay on A549/ATCC NSCLC. For the same compound, the growth in the assay on 786-0 renal was 57.3%; in the assay with COLO 205 colon, -10.9% (active).
Regarding `COc1ccc(/C=C2\COc3ccc(O)cc3C2=O)cc1OC`, the growth in the assay with NCI-H23 lung is 105%; in the assay on NCI-H226 lung, 97%; with NCI-H322M lung it was 90.4%; in the assay with HOP-62 NSCLC, 76%; with NCI-H460 lung, 67.6%; in the assay on NCI-H522 lung, 35.2%. In addition, the growth in the assay on A549/ATCC NSCLC is 91.2%; in the assay on 786-0 renal, 88.2%; with COLO 205 colon it was 93.9%.
For `CCCc1nc2ccccn2c1Nc1ccc(C(=O)NO)cc1`, the growth in the assay with NCI-H23 lung was 61.4%; in the assay with NCI-H226 lung, 92.6%; in the assay on NCI-H322M lung, 97.4%; in the assay with HOP-62 NSCLC it was 90.4%; in the assay with NCI-H460 lung it was 85.9%; with NCI-H522 lung, 64.9%. Also, the growth in the assay with A549/ATCC NSCLC is 97.1%; with 786-0 renal, 95.5%.
`COc1ccc(-c2nc3ccccn3c2/C=C/C(=O)c2cc(OC)c(OC)c(OC)c2)cc1`: the growth with NCI-H23 lung is 45.1%; with NCI-H226 lung, 71.7%; in the assay with NCI-H322M lung, 73.2%; in the assay on HOP-62 NSCLC it was 70.8%; with NCI-H460 lung it was 34.4%; in the assay on NCI-H522 lung, 26.7%. The results for the growth with A549/ATCC NSCLC and in the assay with 786-0 renal were 55.8% and 63.1%, respectively.
Regarding `COc1ccc(C2CC(c3cnccn3)=NN2)cc1OC` (stereo not drawn), the growth in the assay on NCI-H23 lung was 101%; in the assay on NCI-H226 lung it was 98.8%; with NCI-H322M lung it was 90.9%; with HOP-62 NSCLC it was 111%; with NCI-H460 lung it was 108%; in the assay with NCI-H522 lung, 67%. Further, the growth in the assay with A549/ATCC NSCLC was 90.4%; with 786-0 renal it was 92%.
For `CC(C)(O)c1cccc(F)c1`, the growth is 104% in the assay with NCI-H23 lung; 105% in the assay on NCI-H226 lung; 100% with NCI-H322M lung; 138% with HOP-62 NSCLC; 112% in the assay with NCI-H460 lung; 99.6% in the assay with NCI-H522 lung. The growth in the assay on A549/ATCC NSCLC and in the assay with 786-0 renal was 104% throughout.
For the compound `NC(N)=N/N=C(/c1ccccc1)c1ccc(N)cc1`, the growth with NCI-H23 lung is 101%; with NCI-H226 lung, 89.6%; with NCI-H322M lung, 91.2%; with HOP-62 NSCLC, 100%; in the assay on NCI-H460 lung, 110%; in the assay with NCI-H522 lung, 88.5%. Besides, the growth with A549/ATCC NSCLC is 99.5%; in the assay on 786-0 renal, 105%.
For `Cc1ccc(S(=O)(=O)Nc2sccc2-c2nc(-c3ccccc3)no2)cc1`, the growth was 87.5% in the assay on NCI-H23 lung; 87.9% in the assay on NCI-H226 lung; 82.1% in the assay with NCI-H322M lung; 77.8% in the assay on HOP-62 NSCLC; 92.3% in the assay with NCI-H460 lung; 81.2% with NCI-H522 lung. For the same compound, the growth with A549/ATCC NSCLC was 90.3%; in the assay on 786-0 renal, 94.5%.
Turning to `C=C1C(=O)O[C@H]2[C@H]1CC/C(COC(=O)/C=C\C(=O)NCc1ccc(Cn3c(=O)sn(CCCI)c3=O)cc1)=C\CC[C@@]1(C)O[C@@H]21`, the growth in the assay on NCI-H23 lung was -72.1% (active); in the assay on NCI-H226 lung, -77% (active); with NCI-H322M lung, 17.3%; in the assay with HOP-62 NSCLC, -36% (active); in the assay on NCI-H460 lung, -79.1% (active); with NCI-H522 lung, -56.1% (active). Also, the growth with A549/ATCC NSCLC was -0.92% (active); with 786-0 renal, -76.9% (active); with COLO 205 colon, -52.7% (active).
Consider `CCOC(=O)C(=CNc1ccccc1[N+](=O)[O-])C(=O)OCC`, for which the growth in the assay on NCI-H23 lung was 99%; with NCI-H226 lung it was 88.1%; with NCI-H322M lung it was 96.3%; with HOP-62 NSCLC, 107%; in the assay on NCI-H460 lung it was 105%; in the assay on NCI-H522 lung it was 89.5%. Besides, the values for the growth in the assay on A549/ATCC NSCLC and in the assay with 786-0 renal were 88.5% and 97.2%, respectively.
On to `C[N+](C)(C)CCOC(OCC[N+](C)(C)C)(c1ccccc1)c1ccccc1`, for which the growth was 99.8% with NCI-H23 lung; 107% with NCI-H226 lung; 129% in the assay with NCI-H322M lung; 106% with HOP-62 NSCLC; 106% in the assay with NCI-H460 lung; 93% in the assay on NCI-H522 lung. For the same compound, the figures for the growth in the assay with A549/ATCC NSCLC, in the assay on 786-0 renal and in the assay on COLO 205 colon were 100%, 114% and 116%, respectively.
With `COc1ccc(-c2nnc(SCC(=O)NC3=NN=C(c4ccccc4)CS3)o2)cc1`, the growth in the assay on NCI-H23 lung was 103%; with NCI-H226 lung, 93.8%; with NCI-H322M lung it was 102%; in the assay with HOP-62 NSCLC, 86.2%; in the assay with NCI-H460 lung, 101%; in the assay on NCI-H522 lung, 93.3%. Also, the growth in the assay on A549/ATCC NSCLC is 74.7%; in the assay with 786-0 renal, 101%.
